# Assay results from article PMC7862700, “An all-to-all approach to the identification of sequence-specific readers for epigenetic DNA modifications on cytosine”.
# Tests used:
# Test in all cases: DAPPL (digital affinity profiling via proximity ligation, sequencing); 10 mM Tris-HCl pH 7.5, 50 mM NaCl, 1 mM DTT, 4% glycerol, room temperature, 30 min; GST-TFs on glutathione beads, 16-mer random dsDNA library, 0.1% formaldehyde crosslink after washing; high values mean tight binding
# [1] = target: T1, FEV (Homo sapiens, UniProt Q99581 1-238); conditions: protein: recombinant; tags: N-terminal GST; dsDNA, one strand shown
# T1 sequence: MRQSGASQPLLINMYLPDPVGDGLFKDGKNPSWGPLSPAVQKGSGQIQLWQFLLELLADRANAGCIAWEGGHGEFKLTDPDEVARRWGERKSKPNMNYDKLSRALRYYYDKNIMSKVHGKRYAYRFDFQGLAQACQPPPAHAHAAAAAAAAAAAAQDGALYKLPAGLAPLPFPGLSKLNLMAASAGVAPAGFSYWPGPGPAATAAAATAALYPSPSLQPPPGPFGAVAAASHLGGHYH
# Method in brief: (§1)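 In yeast, human transcription factors were expressed with a GST fusion, then pulled down on glutathione beads and given DNA barcodes. Pooled with a tag-only sample, they were exposed to 200 nmole of a 16-mer random double-stranded DNA library (Tris/NaCl/DTT/glycerol buffer, room temperature, 30 min), washed, crosslinked with 0.1% formaldehyde, proximity-ligated using BsaI/T4 ligase for 1 h at 37 °C, PCR-amplified and read on an Illumina NextSeq500. Each hexamer's frequency of reads for a factor, divided by the matching frequency for the tag-only sample, gives the binding signal.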
# [2] = target: ETV5 (Homo sapiens, UniProt P41161 1-510); conditions: protein: recombinant; tags: N-terminal GST; dsDNA, one strand shown
# Chain of ETV5 (P41161 whole entry): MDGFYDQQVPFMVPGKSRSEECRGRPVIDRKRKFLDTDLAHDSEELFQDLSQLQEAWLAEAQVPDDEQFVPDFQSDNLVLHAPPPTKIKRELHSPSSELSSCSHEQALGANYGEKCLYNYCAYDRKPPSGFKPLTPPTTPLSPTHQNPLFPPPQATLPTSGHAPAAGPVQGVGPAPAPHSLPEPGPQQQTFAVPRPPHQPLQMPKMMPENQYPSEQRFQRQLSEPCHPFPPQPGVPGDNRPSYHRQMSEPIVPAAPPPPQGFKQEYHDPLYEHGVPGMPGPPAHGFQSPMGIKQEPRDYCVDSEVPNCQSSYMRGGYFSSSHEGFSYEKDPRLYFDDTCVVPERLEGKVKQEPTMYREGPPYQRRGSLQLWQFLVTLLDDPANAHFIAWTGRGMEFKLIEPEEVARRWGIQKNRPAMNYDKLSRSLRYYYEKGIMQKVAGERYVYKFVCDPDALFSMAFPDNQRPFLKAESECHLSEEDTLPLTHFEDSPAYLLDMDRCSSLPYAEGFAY
# Method in brief: as §1
# [3] = target: HSF1 (Homo sapiens, UniProt Q00613 1-529); conditions: protein: recombinant; tags: N-terminal GST; chain copies: 3; dsDNA, one strand shown
# Chain of HSF1 (Q00613 whole entry): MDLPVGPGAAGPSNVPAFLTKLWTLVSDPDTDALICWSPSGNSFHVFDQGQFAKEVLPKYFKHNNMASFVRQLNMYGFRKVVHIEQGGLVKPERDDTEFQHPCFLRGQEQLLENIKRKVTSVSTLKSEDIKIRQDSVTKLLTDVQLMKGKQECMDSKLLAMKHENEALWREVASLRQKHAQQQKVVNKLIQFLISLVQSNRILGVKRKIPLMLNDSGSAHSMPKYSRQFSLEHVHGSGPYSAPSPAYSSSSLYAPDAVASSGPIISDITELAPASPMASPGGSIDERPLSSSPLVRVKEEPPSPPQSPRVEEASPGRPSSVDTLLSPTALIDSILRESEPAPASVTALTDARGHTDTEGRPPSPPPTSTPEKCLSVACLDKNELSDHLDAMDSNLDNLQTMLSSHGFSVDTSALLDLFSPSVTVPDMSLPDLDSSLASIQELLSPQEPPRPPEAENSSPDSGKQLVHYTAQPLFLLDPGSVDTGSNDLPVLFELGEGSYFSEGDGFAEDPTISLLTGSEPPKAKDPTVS
# Method in brief: as §1
# [4] = target: T2, SPIC (Homo sapiens, UniProt Q8N5J4 1-248); conditions: protein: recombinant; tags: N-terminal GST; dsDNA, one strand shown
# T2 sequence: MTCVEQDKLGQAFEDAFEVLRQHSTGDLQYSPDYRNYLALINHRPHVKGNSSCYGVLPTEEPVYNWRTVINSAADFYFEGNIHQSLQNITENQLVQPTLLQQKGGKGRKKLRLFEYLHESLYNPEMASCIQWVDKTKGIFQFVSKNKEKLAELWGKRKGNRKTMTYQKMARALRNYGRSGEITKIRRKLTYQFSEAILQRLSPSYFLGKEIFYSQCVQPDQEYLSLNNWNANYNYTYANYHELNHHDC
# Method in brief: as §1
# [5] = target: ELF4 (Homo sapiens, UniProt Q99607 1-663); conditions: protein: recombinant; tags: N-terminal GST; dsDNA, one strand shown
# Chain of ELF4 (Q99607 whole entry): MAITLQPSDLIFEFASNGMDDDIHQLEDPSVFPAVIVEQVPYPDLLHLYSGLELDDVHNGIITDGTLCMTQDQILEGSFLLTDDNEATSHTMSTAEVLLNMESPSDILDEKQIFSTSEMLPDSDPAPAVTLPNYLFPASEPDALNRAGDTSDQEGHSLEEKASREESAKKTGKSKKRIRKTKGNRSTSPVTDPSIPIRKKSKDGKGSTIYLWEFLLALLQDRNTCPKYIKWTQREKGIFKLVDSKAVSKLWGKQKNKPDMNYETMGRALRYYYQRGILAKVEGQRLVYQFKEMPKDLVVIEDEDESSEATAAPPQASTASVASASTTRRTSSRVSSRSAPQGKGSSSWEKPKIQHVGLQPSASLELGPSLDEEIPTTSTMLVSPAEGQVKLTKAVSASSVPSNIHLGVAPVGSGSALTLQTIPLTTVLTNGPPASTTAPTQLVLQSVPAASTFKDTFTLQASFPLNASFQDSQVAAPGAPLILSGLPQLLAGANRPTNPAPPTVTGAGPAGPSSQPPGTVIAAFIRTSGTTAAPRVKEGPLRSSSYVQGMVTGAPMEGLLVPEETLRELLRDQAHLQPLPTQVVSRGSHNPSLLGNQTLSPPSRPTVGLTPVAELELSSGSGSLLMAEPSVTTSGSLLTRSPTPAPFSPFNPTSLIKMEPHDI
# Method in brief: as §1
# [6] = target: T3, ELK4 (Homo sapiens, UniProt P28324-2 1-405); conditions: protein: recombinant; tags: N-terminal GST; dsDNA, one strand shown
# T3 sequence: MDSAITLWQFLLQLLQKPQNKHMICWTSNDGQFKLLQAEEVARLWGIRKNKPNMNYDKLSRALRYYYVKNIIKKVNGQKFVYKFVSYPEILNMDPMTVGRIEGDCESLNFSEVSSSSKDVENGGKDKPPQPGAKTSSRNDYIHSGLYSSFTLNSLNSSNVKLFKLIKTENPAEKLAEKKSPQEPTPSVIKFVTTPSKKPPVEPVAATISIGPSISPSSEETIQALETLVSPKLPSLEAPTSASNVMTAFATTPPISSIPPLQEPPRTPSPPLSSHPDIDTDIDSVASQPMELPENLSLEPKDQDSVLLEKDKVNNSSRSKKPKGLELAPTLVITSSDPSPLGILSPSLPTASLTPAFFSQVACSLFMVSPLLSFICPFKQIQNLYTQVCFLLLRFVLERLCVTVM
# Method in brief: as §1
# [7] = target: T4, ETV2 (Homo sapiens, UniProt O00321 1-342); conditions: protein: recombinant; tags: N-terminal GST; dsDNA, one strand shown
# T4 sequence: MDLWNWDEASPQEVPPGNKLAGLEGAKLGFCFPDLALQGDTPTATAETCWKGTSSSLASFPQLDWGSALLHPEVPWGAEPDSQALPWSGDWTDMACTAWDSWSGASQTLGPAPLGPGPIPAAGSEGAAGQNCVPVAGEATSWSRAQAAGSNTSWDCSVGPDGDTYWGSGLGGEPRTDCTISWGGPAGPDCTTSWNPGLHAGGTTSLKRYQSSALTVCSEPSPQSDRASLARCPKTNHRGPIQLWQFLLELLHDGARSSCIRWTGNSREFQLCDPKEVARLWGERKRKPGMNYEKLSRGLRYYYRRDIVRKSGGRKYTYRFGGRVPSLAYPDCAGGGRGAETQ
# Method in brief: as §1
# [8] = target: T5, ELF3 (Homo sapiens, UniProt P78545 1-371); conditions: protein: recombinant; tags: N-terminal GST; dsDNA, one strand shown
# T5 sequence: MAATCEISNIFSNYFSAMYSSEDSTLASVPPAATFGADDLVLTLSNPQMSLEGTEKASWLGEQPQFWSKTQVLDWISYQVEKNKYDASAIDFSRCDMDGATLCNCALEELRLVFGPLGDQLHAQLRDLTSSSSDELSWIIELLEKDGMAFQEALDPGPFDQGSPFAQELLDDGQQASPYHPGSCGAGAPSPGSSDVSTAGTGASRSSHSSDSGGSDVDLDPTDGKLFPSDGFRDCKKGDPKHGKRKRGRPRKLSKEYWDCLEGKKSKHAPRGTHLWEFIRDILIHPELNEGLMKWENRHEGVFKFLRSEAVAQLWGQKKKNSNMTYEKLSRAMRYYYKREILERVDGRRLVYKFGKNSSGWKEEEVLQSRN
# Method in brief: as §1
# [9] = target: CRX (Homo sapiens, UniProt O43186 1-299); conditions: protein: recombinant; tags: N-terminal GST; dsDNA, one strand shown
# Chain of CRX (O43186 whole entry): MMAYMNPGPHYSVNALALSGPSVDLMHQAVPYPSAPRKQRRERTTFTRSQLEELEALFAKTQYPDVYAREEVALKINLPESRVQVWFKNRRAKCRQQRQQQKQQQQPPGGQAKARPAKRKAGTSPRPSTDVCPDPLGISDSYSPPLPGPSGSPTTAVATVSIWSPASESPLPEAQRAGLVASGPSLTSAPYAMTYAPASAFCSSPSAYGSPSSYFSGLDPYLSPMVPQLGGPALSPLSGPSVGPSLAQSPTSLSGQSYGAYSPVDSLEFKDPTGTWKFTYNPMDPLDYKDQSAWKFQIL
# Method in brief: as §1
# [10] = target: ETV1 (Homo sapiens, UniProt P50549 1-477); conditions: protein: recombinant; tags: N-terminal GST; dsDNA, one strand shown
# Chain of ETV1 (P50549 whole entry): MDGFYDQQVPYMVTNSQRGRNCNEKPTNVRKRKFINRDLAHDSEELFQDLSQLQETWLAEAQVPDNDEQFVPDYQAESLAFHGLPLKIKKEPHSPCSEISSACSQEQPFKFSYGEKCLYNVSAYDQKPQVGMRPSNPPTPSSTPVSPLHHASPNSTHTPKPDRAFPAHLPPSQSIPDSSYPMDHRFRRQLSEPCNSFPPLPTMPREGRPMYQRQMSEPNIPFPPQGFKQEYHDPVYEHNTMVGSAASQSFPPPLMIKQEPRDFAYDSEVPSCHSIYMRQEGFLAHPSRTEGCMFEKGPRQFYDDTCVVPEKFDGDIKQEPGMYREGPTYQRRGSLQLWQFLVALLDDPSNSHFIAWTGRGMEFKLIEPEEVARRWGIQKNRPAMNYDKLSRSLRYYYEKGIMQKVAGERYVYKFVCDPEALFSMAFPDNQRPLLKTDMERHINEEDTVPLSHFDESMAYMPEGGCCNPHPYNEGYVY
# Method in brief: as §1
# [11] = target: T6, ERF (Homo sapiens, UniProt P50548 1-548); conditions: protein: recombinant; tags: N-terminal GST; dsDNA, one strand shown
# T6 sequence: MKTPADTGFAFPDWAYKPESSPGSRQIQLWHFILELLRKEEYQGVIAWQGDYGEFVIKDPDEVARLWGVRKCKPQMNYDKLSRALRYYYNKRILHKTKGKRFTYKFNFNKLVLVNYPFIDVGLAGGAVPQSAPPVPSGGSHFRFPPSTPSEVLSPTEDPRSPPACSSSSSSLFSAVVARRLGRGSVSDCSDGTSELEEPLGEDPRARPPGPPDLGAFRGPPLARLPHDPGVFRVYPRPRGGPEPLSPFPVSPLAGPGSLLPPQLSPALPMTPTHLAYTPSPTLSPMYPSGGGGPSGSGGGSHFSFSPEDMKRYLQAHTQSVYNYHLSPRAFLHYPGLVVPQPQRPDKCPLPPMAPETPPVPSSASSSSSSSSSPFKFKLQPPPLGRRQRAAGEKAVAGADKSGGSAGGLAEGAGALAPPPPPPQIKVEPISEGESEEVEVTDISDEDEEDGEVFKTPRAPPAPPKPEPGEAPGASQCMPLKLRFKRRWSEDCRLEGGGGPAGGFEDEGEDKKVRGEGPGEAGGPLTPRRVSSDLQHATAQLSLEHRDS
# Method in brief: as §1
# [12] = target: T7, ETV3L (Homo sapiens, UniProt Q6ZN32 1-361); conditions: protein: recombinant; tags: N-terminal GST; dsDNA, one strand shown
# T7 sequence: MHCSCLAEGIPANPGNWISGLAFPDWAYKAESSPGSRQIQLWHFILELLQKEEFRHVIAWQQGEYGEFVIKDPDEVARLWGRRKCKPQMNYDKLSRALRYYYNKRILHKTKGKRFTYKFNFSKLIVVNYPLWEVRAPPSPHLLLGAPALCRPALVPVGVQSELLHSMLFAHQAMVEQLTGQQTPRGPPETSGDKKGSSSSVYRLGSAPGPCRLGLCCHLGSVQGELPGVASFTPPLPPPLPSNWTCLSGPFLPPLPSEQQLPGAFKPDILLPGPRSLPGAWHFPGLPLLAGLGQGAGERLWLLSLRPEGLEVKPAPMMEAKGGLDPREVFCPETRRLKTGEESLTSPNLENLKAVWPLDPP
# Method in brief: as §1
# [13] = target: T8, ETS2 (Homo sapiens, UniProt P15036 1-469); conditions: protein: recombinant; tags: N-terminal GST; dsDNA, one strand shown
# T8 sequence: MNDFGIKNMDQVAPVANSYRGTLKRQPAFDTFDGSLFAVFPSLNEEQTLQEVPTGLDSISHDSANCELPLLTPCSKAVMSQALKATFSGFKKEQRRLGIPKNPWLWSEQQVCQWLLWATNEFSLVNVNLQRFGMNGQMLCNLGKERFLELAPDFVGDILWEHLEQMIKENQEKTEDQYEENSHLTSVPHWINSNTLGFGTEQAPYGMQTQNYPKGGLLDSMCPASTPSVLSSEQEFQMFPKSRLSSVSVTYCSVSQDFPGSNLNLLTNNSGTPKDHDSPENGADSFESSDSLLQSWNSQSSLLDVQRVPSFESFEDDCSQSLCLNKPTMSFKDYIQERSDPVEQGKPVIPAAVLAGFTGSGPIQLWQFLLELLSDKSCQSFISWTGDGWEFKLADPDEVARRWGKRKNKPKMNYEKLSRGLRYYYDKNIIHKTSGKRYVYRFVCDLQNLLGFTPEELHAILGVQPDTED
# Method in brief: as §1
# [14] = target: T9, SPDEF (Homo sapiens, UniProt O95238 1-335); conditions: protein: recombinant; tags: N-terminal GST; dsDNA, one strand shown
# T9 sequence: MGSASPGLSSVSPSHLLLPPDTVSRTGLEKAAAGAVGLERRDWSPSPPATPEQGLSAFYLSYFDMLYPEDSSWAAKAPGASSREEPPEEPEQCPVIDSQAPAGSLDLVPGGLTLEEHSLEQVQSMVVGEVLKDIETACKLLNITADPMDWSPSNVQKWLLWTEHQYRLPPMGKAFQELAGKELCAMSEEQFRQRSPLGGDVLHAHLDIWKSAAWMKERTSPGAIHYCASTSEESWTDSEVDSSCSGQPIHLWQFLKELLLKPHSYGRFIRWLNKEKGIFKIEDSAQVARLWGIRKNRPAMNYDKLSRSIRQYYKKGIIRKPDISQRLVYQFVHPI
# Method in brief: as §1
# [15] = target: T10, ETV7 (Homo sapiens, UniProt Q9Y603 1-341); conditions: protein: recombinant; tags: N-terminal GST; dsDNA, one strand shown
# T10 sequence: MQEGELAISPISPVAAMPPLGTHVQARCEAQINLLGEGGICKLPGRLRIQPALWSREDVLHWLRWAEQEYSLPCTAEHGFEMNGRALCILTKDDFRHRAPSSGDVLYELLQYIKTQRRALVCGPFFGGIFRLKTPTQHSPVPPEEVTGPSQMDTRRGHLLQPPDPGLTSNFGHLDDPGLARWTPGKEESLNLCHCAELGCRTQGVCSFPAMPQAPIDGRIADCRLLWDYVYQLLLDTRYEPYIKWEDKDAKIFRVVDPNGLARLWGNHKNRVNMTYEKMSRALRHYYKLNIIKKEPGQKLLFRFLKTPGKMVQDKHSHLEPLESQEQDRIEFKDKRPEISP
# Method in brief: as §1
# [16] = target: T11, ELF5 (Homo sapiens, UniProt Q9UKW6-2 1-255); conditions: protein: recombinant; tags: N-terminal GST; dsDNA, one strand shown
# T11 sequence: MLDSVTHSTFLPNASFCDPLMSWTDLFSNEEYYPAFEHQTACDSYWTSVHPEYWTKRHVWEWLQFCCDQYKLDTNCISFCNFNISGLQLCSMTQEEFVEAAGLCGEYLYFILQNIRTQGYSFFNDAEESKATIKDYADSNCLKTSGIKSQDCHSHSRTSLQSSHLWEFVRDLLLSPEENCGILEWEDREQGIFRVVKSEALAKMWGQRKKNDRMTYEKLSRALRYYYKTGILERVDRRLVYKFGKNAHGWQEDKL
# Method in brief: as §1
# [17] = target: T12, ETV3 (Homo sapiens, UniProt P41162-2 1-143); conditions: protein: recombinant; tags: N-terminal GST; dsDNA, one strand shown
# T12 sequence: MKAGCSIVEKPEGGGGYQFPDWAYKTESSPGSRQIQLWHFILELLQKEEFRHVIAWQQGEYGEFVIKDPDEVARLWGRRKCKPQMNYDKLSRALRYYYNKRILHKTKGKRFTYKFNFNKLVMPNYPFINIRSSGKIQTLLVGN
# Method in brief: as §1
# [18] = target: ETV6 (Homo sapiens, UniProt P41212 1-452); conditions: protein: recombinant; tags: N-terminal GST; dsDNA, one strand shown
# Chain of ETV6 (P41212 whole entry): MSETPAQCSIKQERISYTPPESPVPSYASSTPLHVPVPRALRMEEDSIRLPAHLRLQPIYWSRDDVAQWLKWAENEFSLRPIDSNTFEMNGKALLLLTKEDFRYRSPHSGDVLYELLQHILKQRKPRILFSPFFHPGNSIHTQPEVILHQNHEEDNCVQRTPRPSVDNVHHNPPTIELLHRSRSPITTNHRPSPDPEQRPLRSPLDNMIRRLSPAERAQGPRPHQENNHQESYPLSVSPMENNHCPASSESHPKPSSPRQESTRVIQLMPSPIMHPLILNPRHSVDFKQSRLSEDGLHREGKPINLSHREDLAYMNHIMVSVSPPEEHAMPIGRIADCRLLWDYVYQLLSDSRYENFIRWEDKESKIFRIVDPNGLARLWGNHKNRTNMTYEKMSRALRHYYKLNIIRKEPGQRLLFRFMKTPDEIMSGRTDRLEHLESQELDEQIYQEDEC
# Method in brief: as §1
sequence,measurement,setting,value
CCTCAA,binding signal,[1],"1.42 fold enrichment (6-mer frequency, TF over GST control)"
same,binding signal,[2],"1.42 fold enrichment (6-mer frequency, TF over GST control)"
same,binding signal,[3],"1.2 fold enrichment (6-mer frequency, TF over GST control)"
same,binding signal,[4],"1.46 fold enrichment (6-mer frequency, TF over GST control)"
same,binding signal,[5],"1.38 fold enrichment (6-mer frequency, TF over GST control)"
same,binding signal,[6],"1.35 fold enrichment (6-mer frequency, TF over GST control)"
same,binding signal,[7],"1.61 fold enrichment (6-mer frequency, TF over GST control)"
same,binding signal,[8],"1.54 fold enrichment (6-mer frequency, TF over GST control)"
same,binding signal,[9],"1.15 fold enrichment (6-mer frequency, TF over GST control)"
same,binding signal,[10],"1.42 fold enrichment (6-mer frequency, TF over GST control)"
same,binding signal,[11],"1.32 fold enrichment (6-mer frequency, TF over GST control)"
same,binding signal,[12],"1.58 fold enrichment (6-mer frequency, TF over GST control)"
same,binding signal,[13],"1.39 fold enrichment (6-mer frequency, TF over GST control)"
same,binding signal,[14],"1.38 fold enrichment (6-mer frequency, TF over GST control)"
same,binding signal,[15],"1.27 fold enrichment (6-mer frequency, TF over GST control)"
same,binding signal,[16],"1.52 fold enrichment (6-mer frequency, TF over GST control)"
same,binding signal,[17],"1.48 fold enrichment (6-mer frequency, TF over GST control)"
same,binding signal,[18],"1.42 fold enrichment (6-mer frequency, TF over GST control)"
